From PubChem BioAssay
Most compounds without a hit are left out; they make up all but 5.7% or so of the library.
hcDAF-12 act: activates DAF-12 receptor from parasite H. contortus. HEK293 hcDAF-12 lit1-tk-luc reporter, luminescence; 0% DMSO, 100% Δ7-dafachronic acid. activation, % at 6.8 µM. 370,000 tested, 1.4% active;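 active means activation above the mean of all tested compounds plus 3 SD, cut at about 5.5% in these data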;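 further: 100% = response to 3 µM Δ7-dafachronic acid high control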
ssDAF12 agonist: activates DAF-12 receptor from parasite S. stercoralis; HEK293 ssDAF-12/GRIP1 lit1-tk-luc reporter, luminescence; % of 3 µM dafachronic acid response; activation, % at 6.8 µM; 370,000 tested, 1% active;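 active means activation above the mean over all tested compounds plus 3 SD, cut at about 0.9% in these data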;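 further: 0% = DMSO-only wells and 100% = 3 µM delta7-dafachronic acid wells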
DAX1 inh-1: inhibitors of human orphan nuclear receptor DAX1 (NR0B1); P51843; HEK293 Gal4-DAX1 luciferase reporter, luminescence; inhibition, % at 6.75 µM; 340,000 tested, 0.99% active;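 active means inhibition above the mean over all tested compounds plus 3 SD, cut at about 4.2% in these data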;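 further: 0% = DAX1-transfected cells with DMSO and 100% = empty-vector control cells with DMSO; inhibition shows as a rise in luminescence from relieved DAX1 repression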
Target sequence (P51843 207-470 limits assumed): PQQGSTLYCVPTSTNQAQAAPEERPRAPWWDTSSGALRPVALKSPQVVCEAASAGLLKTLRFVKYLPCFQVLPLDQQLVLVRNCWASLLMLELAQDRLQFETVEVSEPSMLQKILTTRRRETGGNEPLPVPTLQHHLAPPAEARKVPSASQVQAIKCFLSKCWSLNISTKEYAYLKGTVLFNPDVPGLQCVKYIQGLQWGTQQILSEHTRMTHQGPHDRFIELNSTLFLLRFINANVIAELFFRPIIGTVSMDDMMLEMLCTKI
DAX1 inh-2: blocks DAX1 repression of SF-1 activated StAR promoter. AID 652010. inhibition, % at 6.8 µM. 370,000 tested, 1.1% active. HEK293T StAR-luciferase reporter, SF-1/DAX-1 repression relief;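 active means inhibition above the mean over all tested compounds plus 3 SD, cut at about 3.6% in these data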;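 further: 0% = DAX-1 cells with DMSO and 100% = cells lacking DAX-1 with DMSO; higher inhibition means more luminescence from relief of DAX-1 repression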
AHR activator: human AHR activation | activation, % at 5 µM | P35869 | 320,000 tested, 2.5% active | AHR-responsive luciferase reporter cells, luminescence; in the data active means activation above about 47%;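 further: 0% = vehicle wells and 100% = reference agonist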
hgDAF12 agonist: activates the H. glycines DAF-12 receptor ligand-binding domain | HEK293 GAL4-hgDAF12 UAS-luciferase reporter, agonist luminescence; normalized to butyrate control | activation, % at 6.8 µM | 370,000 tested, 1.8% active | AID 687014;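 active means activation above a cutoff set at the mean of all screened compounds plus 3 SD, cut at about 10% in these data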;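 further: 0% = DMSO wells and 100% = sodium butyrate wells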
DAX1 conf: NR0B1 (human) inhibition, confirmation | shares compounds with DAX1 inh-2 | HEK293T StAR-promoter luciferase reporter, SF-1/DAX-1 repression | inhibition, % at 6.8 µM | 2,400 tested, 87% active;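 active means inhibition above the average of every tested compound plus 3 SD, cut at about 3.8% in these data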;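 further: 0% = DAX-1 cells with DMSO and 100% = no DAX-1 control cells with DMSO; active compounds raise luminescence by relieving repression of the StAR reporter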
Target sequence (P51843 whole entry, looked up): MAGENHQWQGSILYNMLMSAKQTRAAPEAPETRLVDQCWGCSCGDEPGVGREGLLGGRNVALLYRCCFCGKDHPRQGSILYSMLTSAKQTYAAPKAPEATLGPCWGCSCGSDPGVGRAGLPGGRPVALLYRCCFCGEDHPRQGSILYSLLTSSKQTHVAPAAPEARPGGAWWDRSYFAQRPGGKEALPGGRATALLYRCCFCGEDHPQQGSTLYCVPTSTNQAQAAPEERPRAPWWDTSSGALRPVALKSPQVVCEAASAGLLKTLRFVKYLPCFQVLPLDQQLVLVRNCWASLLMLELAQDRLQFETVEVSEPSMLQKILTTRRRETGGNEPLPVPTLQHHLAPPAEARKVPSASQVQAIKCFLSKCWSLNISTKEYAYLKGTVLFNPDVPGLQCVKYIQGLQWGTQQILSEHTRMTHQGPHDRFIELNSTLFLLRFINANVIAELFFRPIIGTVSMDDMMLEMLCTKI
SF1 mutant ctr: nonselective inhibitor or artifact in SF-1 mutant DAX1 counter-screen; inhibition, % at 6.8 µM; shares compounds with DAX1 inh-2; 2,400 tested, 78% active; HEK293 StAR-luciferase, SF-1 AF2 mutant, luminescence; AID 652136;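 active means inhibition above the mean of all tested compounds plus 3 SD, cut at about 3% in these data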;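 further: 0% = DAX-1 transfected cells with DMSO and 100% = cells without DAX-1 with DMSO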
LXRb hcDAF ctr: counter-screen for hcDAF-12 agonists: agonists of human LXR-beta; shares compounds with hcDAF-12 act; HEK293 Gal4-LXR tk-luc reporter, luminescence, 24 h; normalized: DMSO 0%, positive control 100%; activation, % at 6.8 µM; 3,400 tested, under 10 active;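 active means mean percent activation of the reporter above a cutoff set as the average over tested compounds plus their standard deviation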
hcDAF12 conf: confirmation of H. contortus DAF-12 agonists | shares compounds with hcDAF-12 act | HEK293 hcDAF-12 lit1-tk-luc reporter, luminescence; % of Δ7-dafachronic acid response | activation, % at 6.8 µM | 3,400 tested, 61% active;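 active means mean activation across triplicate tests above the threshold derived from the earlier primary screen, cut at about 5.5% in these data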;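 further: 0% = DMSO only wells and 100% = 3 µM Δ7-dafachronic acid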
hgDAF12 ag: hgDAF-12 agonism, confirmation assay | shares compounds with hgDAF12 agonist | HEK293 GAL4-hgDAF12 luciferase reporter, agonist mode; percent of butyrate response | activation, % at 6.8 µM | 3,300 tested, 80% active | AID 743050;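 active means mean activation over triplicate wells above the hit cutoff derived from the earlier primary screen, cut at about 11% in these data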;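 further: 0% = DMSO low control and 100% = 2 mM sodium butyrate high control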
LXR ag 2: activates human LXR-beta, counter-screen for DAF-12 agonists. shares compounds with hgDAF12 agonist. AID 743051. HEK293 Gal4-LXR luciferase reporter, 24 h. activation, % at 6.8 µM. 3,300 tested, under 10 active;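 active means mean activation of the triplicate above a set limit carried over from the primary screen, none filed active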
* marks the source's active call; other numbers are inactive results; / = no result shown.

SMILES	hcDAF-12 act	ssDAF12 agonist	DAX1 inh-1	DAX1 inh-2	AHR activator	hgDAF12 agonist	DAX1 conf	SF1 mutant ctr	LXRb hcDAF ctr	hcDAF12 conf	hgDAF12 ag	LXR ag 2
O=S(=O)(c1ccc2ccccc2c1)N1CCc2ccccc21	-2.5	-1.7	-0.8	-0.7	/	-1.1	/	/	/	/	/	/
Fc1ccc(-c2nc3n(n2)Cc2ccccc2-3)cc1	17.9*	4.2*	0.2	5.5*	61.1*	18.0*	14.4*	8.6*	1.6	16.2*	/	/
Cn1ccc(C(=O)Nc2ccc(Br)cc2Br)n1	7.7*	0.7	3.4	4.9*	1.8	19.6*	11.3*	6.6*	1.0	2.9	13.0*	0.9
CCN1C(=O)C(=O)N(CC(=O)N(C)CC(=O)Nc2ccccc2Cl)C1=O	-1.3	-1.2	1.5	-0.3	3.9	2.2	/	/	/	/	/	/
O=C1C(=Cc2ccc(Cl)cc2)CCc2ccccc21	2.8	-0.8	/	7.4*	/	14.7*	7.4*	3.3*	/	/	3.3	0.7
CCn1c(SCC(=O)Nc2ccc(Cl)cc2)nc2nc3c(cc2c1=O)CCCC3	-0.8	-1.3	-2.0	-1.4	4.0	-2.1	/	/	/	/	/	/
O=C(/C=C/Nc1ccc(F)cc1F)c1ccco1	15.1*	2.1*	-0.9	7.5*	40.9	24.9*	7.2*	2.2	1.9	19.8*	13.7*	1.0
Cc1ccc(OCc2cc(C(=O)N3CCN(C4CCCCC4)CC3)no2)cc1C	1.5	-0.6	2.2	6.4*	3.1	4.2	6.5*	4.1*	/	/	/	/
O=C(COc1ccc(Br)cc1)NNC(=S)NCc1ccccc1	-0.1	-0.9	-0.1	0.6	1.2	-1.2	/	/	/	/	/	/
Cc1ccc(-c2cnc3c(Cl)c(C)nn3c2)cc1	5.1	0.6	3.2	6.6*	3.1	24.5*	-0.5	-4.5	/	/	18.4*	1.0
COc1ccccc1C=C1CCc2ccccc2C1=O	7.2*	0.3	/	8.6*	/	18.0*	3.9*	0.7	1.8	7.5*	13.4*	0.8
COC(=O)CC1C(=O)NCCN1C(=S)NC(=O)CCc1ccccc1 (configuration not stated)	-0.3	-1.6	2.4	0.3	-1.1	1.9	/	/	/	/	/	/
CC1CCCCC1NC(=O)CCNC(=O)N1CC(=O)Nc2ccccc21 (configuration not stated)	0.0	-0.8	1.4	0.3	-1.4	2.4	/	/	/	/	/	/
O=C(/C=C/c1ccco1)Nc1cccc(C(=O)Nc2ccccc2C(=O)O)c1	0.1	-1.1	-1.8	-0.2	2.5	-1.2	/	/	/	/	/	/
CC(C)[C@H](Nc1ncnc2c1oc1ccccc12)C(=O)O	5.0	0.1	2.6	0.4	10.8	1.4	/	/	/	/	/	/
Nc1[nH]c(C(=O)c2ccccc2)c(-c2ccc(Cl)cc2Cl)c1C(=O)NCCc1c[nH]c2ccccc12	-2.9	-1.3	/	-1.6	/	1.9	/	/	/	/	/	/
CC(NC(=O)c1cc(COc2ccccc2)on1)c1nccs1 (configuration not stated)	7.9*	0.5	2.1	7.3*	23.0	20.4*	8.3*	5.2*	0.8	6.0*	19.0*	0.8
CC1CCN(C(=O)c2ccc(-c3ccccc3Cl)o2)CC1	4.2	0.5	2.5	16.8*	17.7	16.1*	13.8*	8.6*	/	/	13.1*	0.7
Oc1ccccc1C=NNc1nc2ccccc2s1	15.6*	3.0*	4.4*	5.5*	/	21.6*	10.6*	8.6*	1.9	16.7*	19.1*	1.1
c1ccc(N=NC2=NN(c3ccccc3)CS2)cc1	15.8*	1.7*	3.2	6.5*	/	16.0*	7.0*	3.4*	0.7	8.3*	11.7*	0.4
O=C1NN(c2ccccc2)C(=O)/C1=C/c1coc2ccccc2c1=O	17.0*	1.7*	1.5	4.8*	8.7	13.3*	3.0	1.1	-0.1	4.8	/	/
Cc1ccc(S(=O)(=O)N(C)C)cc1NC(=O)Nc1c(-c2ccccc2)noc1C	2.5	-1.7	/	0.2	0.6	-2.2	/	/	/	/	/	/
CCOc1ccc(C(=O)Nc2cc(NC(=O)c3ccc(OCC)c(Cl)c3)cc(C(=O)O)c2)cc1Cl	-1.7	-1.2	-0.6	-0.5	/	-1.4	/	/	/	/	/	/
O=C(CSc1ncccn1)N/N=C/c1cccs1	-0.5	-0.7	-0.8	-0.2	10.5	2.3	/	/	/	/	/	/
Cc1cc(C)nc(NS(=O)(=O)c2ccc(NCN3C(=O)c4ccccc4C3=O)cc2)n1	0.6	-1.0	-1.4	-0.1	/	-4.3	/	/	/	/	/	/
SMILES	hcDAF-12 act	ssDAF12 agonist	DAX1 inh-1	DAX1 inh-2	AHR activator	hgDAF12 agonist	DAX1 conf	SF1 mutant ctr	LXRb hcDAF ctr	hcDAF12 conf	hgDAF12 ag	LXR ag 2
O=C(N/N=C1/CC2C=CCC12)c1cccs1 (configuration not stated)	3.6	1.1*	2.0	8.3*	/	14.6*	2.2	2.1	/	/	4.5	0.1
Cc1ccc(C(=O)NC2CCN(CC(=O)NCc3cccs3)CC2)cc1	-0.4	-1.0	1.0	1.6	1.7	-0.7	/	/	/	/	/	/
CN(C)C(=S)Nc1ccc2c(c1)OCO2	-1.1	-1.0	-0.4	-0.2	2.7	-0.6	/	/	/	/	/	/
Cc1sc2ncnc(N3CCN(S(=O)(=O)c4ccc(F)cc4)CC3)c2c1C	0.2	-0.8	-1.0	0.0	1.0	-0.2	/	/	/	/	/	/
COc1cc(-c2nnc(-c3cccs3)o2)cc(OC)c1OC	-2.8	-0.4	-0.1	-0.2	9.2	-1.6	/	/	/	/	/	/
O=C(Nc1ccc2c(c1)OCCO2)c1cccs1	8.3*	0.6	-0.3	4.7*	0.5	18.9*	14.5*	7.6*	1.4	4.0	13.4*	0.6
CC(=O)c1nnn(-c2cccc(C#N)c2)c1C	-1.5	-1.3	3.1	-0.2	-1.1	1.6	/	/	/	/	/	/
O=C(NCCc1ccccc1)c1cnc2ccccn2c1=O	2.5	-0.6	0.5	5.2*	3.6	14.5*	13.0*	5.7*	/	/	13.3*	0.8
Cc1ccc(C(=O)Nc2ncccc2O)o1	1.3	-0.3	2.9	6.0*	1.3	8.7	5.4*	1.4	/	/	/	/
